Experimental findings from PubChem BioAssay (NCATS) are described below.

Each structure is given as a SMILES string. Records with an inconclusive call do not appear. Active and inactive are the calls of the source. Unless noted, calls come from the whole dose curve; as a rule, active = well fitted curve in the direction sought with a large enough effect; inconclusive = small, poorly fitted or top-dose-only effect, or another doubt; inactive = no such curve, though single readings can be large; an effect the other way counts as inactive or inconclusive.

For assay [1], the target named is Lysosomal acid glucosylceramidase (Homo sapiens) (UniProt P04062). Nature of the assay: Glucocerebrosidase-p2 (AID 348; in the data active = potency below about 10 µM; note: potency is the fitted concentration of half-maximal effect). The conditions noted are these: purified GBA, blue fluorogenic substrate, 40 min. In outline:
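Compounds titrated from 0.6 nM upwards against 0.2 nM enzyme in pH 5.9 citric acid/KH2PO4, taurocholate, tween-20; blue fluorogenic substrate 80 uM, 40 min room temperature, stopped and read Ex 365/Em 440 for AC50.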

In assay [2] the target is Cytochrome P450 1A2 (Homo sapiens) (UniProt P05177). Nature of the assay: p450-cyp1a2 (AID 410; calls by dose curve; note: potency is the fitted concentration of half-maximal effect). In outline: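 Inhibition was calculated relative to 57 uM furafylline (full inhibition). The reaction used human CYP1A2 at 20nM with Luciferin-ME at its Km, 100uM, driven by an NADPH-regenerating system for 60 min at room temperature.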
Cytochrome P450 1A2 (Homo sapiens), sequence (P05177 whole entry, looked up): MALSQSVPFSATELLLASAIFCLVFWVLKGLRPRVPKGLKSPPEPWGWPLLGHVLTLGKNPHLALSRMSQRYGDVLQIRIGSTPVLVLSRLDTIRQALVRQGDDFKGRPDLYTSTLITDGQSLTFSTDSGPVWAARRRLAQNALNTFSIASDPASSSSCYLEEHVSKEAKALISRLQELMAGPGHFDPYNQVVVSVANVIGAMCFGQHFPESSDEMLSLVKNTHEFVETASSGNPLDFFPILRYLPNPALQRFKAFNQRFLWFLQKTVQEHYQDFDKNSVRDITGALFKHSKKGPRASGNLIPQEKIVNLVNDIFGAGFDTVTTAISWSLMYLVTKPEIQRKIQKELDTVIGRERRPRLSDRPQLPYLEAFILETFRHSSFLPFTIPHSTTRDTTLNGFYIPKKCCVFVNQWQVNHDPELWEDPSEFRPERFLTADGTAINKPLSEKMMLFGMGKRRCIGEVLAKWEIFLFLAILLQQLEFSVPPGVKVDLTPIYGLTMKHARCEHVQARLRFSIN
The target in assay [3] is Glucocorticoid receptor (Homo sapiens) (UniProt P04150). Put plainly: GR-GFP Redistribution (AID 450;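 active = compounds whose dose series gives a full or clear partial fitted curve of increased nuclear translocation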; note: potency is the fitted concentration of half-maximal effect). The conditions noted are these: U2OS GR-GFP nuclear translocation, laser cytometry, 2 h.
Glucocorticoid receptor (Homo sapiens), sequence (P04150 whole entry, looked up, the tested form may be a part): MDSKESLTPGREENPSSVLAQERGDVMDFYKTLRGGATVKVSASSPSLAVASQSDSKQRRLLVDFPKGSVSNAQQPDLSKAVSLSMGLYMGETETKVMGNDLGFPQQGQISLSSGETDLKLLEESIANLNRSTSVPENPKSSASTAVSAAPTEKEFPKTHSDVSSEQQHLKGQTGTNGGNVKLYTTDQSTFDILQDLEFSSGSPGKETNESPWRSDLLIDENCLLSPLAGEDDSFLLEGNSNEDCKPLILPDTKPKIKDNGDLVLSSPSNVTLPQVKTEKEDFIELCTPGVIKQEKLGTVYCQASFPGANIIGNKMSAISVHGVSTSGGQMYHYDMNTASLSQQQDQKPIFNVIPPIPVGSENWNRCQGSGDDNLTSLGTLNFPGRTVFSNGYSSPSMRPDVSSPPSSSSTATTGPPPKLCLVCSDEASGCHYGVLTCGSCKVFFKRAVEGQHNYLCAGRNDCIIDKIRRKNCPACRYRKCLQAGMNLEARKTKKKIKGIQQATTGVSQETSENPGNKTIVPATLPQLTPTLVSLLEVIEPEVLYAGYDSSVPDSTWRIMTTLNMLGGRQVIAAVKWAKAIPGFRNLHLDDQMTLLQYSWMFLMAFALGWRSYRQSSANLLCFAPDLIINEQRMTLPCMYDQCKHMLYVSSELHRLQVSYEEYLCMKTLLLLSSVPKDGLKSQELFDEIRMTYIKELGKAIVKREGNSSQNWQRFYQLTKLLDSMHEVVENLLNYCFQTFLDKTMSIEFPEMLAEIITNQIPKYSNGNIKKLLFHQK
For assay [4] the target is unchanged. Put plainly: GR-EFC Redistribution (AID 451; calls by dose curve; note: potency is the fitted concentration of half-maximal effect). The conditions noted are these: CHO-K1 GR-EFC translocation, beta-gal luminescence, 2 h. The procedure, abridged: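 Translocation of GR-ED fusion to nuclear EA restores b-gal, read by luminescence after 1 h room-temperature detection. Engineered CHO-K1 biosensor cells, 1,000/well, exposed 2 h at 37 C to titrations up to 46 uM final.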

For assay [5], the target named is Mitogen-activated protein kinase 10 (Mus musculus) (UniProt Q61831). Nature of the assay: JNK3 AlphaScreen Assay (AID 530; active = well fitted curve in either direction with a large enough effect, not every such curve was filed as active;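 note: kinase came from lysate of stimulated human HepG2 cells; signal reports phosphorylation of biotinylated GST-cJun 1-79 at Ser73 with 10 µM ATP; % is set by controls: 0 for no effect and ±100 for the full control effect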). The procedure, abridged: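 Room-temperature AlphaScreen kinase assay; pre-activated HepG2 lysate as JNK3 source, biotin-GST-cJun(1-79) substrate, 10 uM ATP, compound 15 min preincubation.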
In assay [6] the target is 3',5'-cyclic-AMP phosphodiesterase 4B (Homo sapiens) (UniProt Q07343). Nature of the assay: qHTS Assay for Inhibitors of PDE-IV (AID 607; active = well fitted activation curve with a large enough effect in the main read-out, with a control signal flat, not every such curve was filed as active; note: % of control where 0% means no effect). The procedure, abridged: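 The readout is membrane depolarisation from a cAMP-sensing CNG channel, detected with a potential dye at ex 535/em 590. Cells were HEK293-derived (endogenous PDE-IV) at 1000 cells/well, titrated up to 22.9 uM final.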
3',5'-cyclic-AMP phosphodiesterase 4B (Homo sapiens), sequence (Q07343 whole entry, looked up): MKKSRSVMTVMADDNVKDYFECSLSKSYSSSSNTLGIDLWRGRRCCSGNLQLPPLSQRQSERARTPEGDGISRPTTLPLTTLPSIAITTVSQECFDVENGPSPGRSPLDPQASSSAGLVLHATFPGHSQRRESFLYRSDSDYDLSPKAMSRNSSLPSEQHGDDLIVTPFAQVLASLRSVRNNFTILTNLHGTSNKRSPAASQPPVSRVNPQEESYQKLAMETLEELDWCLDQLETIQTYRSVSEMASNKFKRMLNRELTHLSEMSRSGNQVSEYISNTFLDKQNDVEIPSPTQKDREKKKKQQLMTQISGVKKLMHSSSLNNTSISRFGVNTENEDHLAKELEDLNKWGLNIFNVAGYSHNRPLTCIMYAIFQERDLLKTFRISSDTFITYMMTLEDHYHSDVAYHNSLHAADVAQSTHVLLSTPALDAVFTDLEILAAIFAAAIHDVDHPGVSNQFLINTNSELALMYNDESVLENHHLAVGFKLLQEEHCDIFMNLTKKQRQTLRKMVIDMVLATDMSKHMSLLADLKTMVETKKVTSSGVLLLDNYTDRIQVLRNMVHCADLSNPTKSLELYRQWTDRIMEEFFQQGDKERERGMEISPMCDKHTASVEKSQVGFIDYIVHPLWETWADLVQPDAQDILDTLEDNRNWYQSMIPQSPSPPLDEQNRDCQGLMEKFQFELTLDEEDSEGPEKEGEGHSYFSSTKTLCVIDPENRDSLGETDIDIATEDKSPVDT

Assay [7] deals with Cytochrome P450 3A4 (Homo sapiens) (UniProt P08684). Nature of the assay: qHTS Assay for Activators of Cytochrome P450 3A4 (AID 885). Note: nearly all actives have a fitted effect of over 65% in size. In outline:
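Steps: enzyme/substrate mix dispensed; compound added, 10 min RT; NADPH regeneration solution added, 60 min RT; luciferin detection buffer stops reaction; 20 min later luminescence measured.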

A short description of assay [8]: qHTS Assay for Lipid Storage Modulators (AID 1519; calls by dose curve). Particulars: Drosophila S3 cells, BODIPY lipid droplet/cell ratio, laser cytometry, cells loaded with oleic acid; for activity change, negative = inhibition: at 57.5 µM (top of the series). The procedure, abridged:
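Cells seeded at 5,000 per well were treated with compounds over a concentration series and loaded with oleic acid (400 uM, as added). Lipid droplet fluorescence (488 nm excitation, 500-530 nm channel) was read by laser-scanning cytometry and normalized to 20 uM Triacsin C.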

For assay [9], the target named is Dual specificity protein kinase CLK4 (Homo sapiens) (UniProt Q9HAZ1). Nature of the assay: qHTS Assay for Inhibitors of CDC-like Kinase 4 (ADP-Glo Assay) (AID 1771). Note: % is set by controls: 0 for no effect and ±100 for the full control effect; nearly all actives have a fitted effect of over 70% in size. The procedure, abridged:
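Kinase reaction: Clk4 at 25 nM, RS repeat peptide substrate at 100 uM, ATP at 1 uM, 1 hr, room temperature. Product ADP detected as luciferase signal via ADP-Glo.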

Assay [10] has the same target. Put plainly: qHTS Assay for Inhibitors of CDC-like Kinase 4 (ADP-FP Assay) (AID 1795). Note: % is set by controls: 0 for no effect and ±100 for the full control effect; nearly all actives have a fitted effect of over 60% in size. In outline:
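Recombinant human Clk4 (6.25 nM) phosphorylated RS repeat peptide (100 uM) with 1 uM ATP in Tris pH 7.5/MgCl2/EGTA/DTT/Triton buffer for one hour. ADP was quantified by Transcreener competitive fluorescence polarization against an ADP calibration curve.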

In assay [11] the target is Ubiquitin carboxyl-terminal hydrolase 1 (Homo sapiens) (UniProt O94782). Put plainly: Inhibitors of USP1/UAF1: Pilot qHTS (AID 504865).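 Note: rhodamine fluorescence freed from ubiquitin-rhodamine substrate followed over time; top concentration of the series differs between compounds; % is set by controls: 0 for no effect and ±100 for the full control effect; nearly all actives have a fitted effect of over 35% in size.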 In outline:
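USP1/UAF1 complex (1nM) preincubated with compound 15 min at room temperature, then Ub-Rho substrate (150nM final) added. Fluorescence read kinetically at 480/540 nm, 6 reads every 60 seconds. Buffer: 50mM HEPES pH 7.8, 0.5mM EDTA, 0.1 mg/ml BSA, 1mM TCEP, 0.01% Tween-20.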

Assay [12] is described as follows: Counterscreen qHTS for small molecule stabilizers of the endoplasmic reticulum resident proteome: GLuc-NoTag assay (AID 1508627).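 For activity change, negative = inhibition: SH-SY5Y cells given compound then 100 nM thapsigargin to empty ER calcium; 0% = thapsigargin alone and -100% = DMSO vehicle control.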 Note: potency is the fitted concentration of half-maximal effect. The procedure, abridged:
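Luminescence of Gaussia luciferase secreted into the medium (coelenterazine, 0.07x final, unlysed cells) was the read-out. Human SH-SY5Y neuroblastoma cells constitutively secreting untagged GLuc received compound for 19 h, then 100 nM thapsigargin for 4 h.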

Assay [13] is described as follows: AP1 Signaling Pathway (AID 357; active = well fitted curve in either direction with a large enough effect, not every such curve was filed as active;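 note: ME-180 reporter cells stimulated with EGF at its EC50 level; % is set by controls: 0 for no effect and ±100 for the full control effect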). Particulars: ME-180 AP-1-bla reporter, EGF-induced, beta-lactamase ratio, 5 h; at 7.69 µM (top of the series) unless noted. The procedure, abridged:
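Titration-series screen for positive or negative modulators of EC50 EGF-induced signaling in ME-180 cells carrying an AP-1-driven beta-lactamase reporter. After 5 hours at 37 degrees Celsius, CCF4 460nm/530nm emission ratio gave %Activity; AC50 values derived.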

Assay [14] can be described thus: NFAT Signaling Pathway (AID 444; active = well fitted curve in either direction with a large enough effect, not every such curve was filed as active;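 note: carbachol stimulus at about its EC50 of 1 µM final; % is set by controls: 0 for no effect and ±100 for the full control effect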). Particulars: Jurkat NFAT-bla M1, carbachol, beta-lactamase ratio, 5 h; at 7.69 µM (top of the series) unless noted. In outline:
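Read-out: CCF4 FRET ratio (460 nm/530 nm) after 1 h RT dye loading, used for %activity and AC50 from titration series. Cells: Jurkat NFAT-β-lactamase/M1 line, treated with compound plus 1 uM carbachol for 5 h, 37 °C.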

The nature of assay [15]: Stat Signaling Pathway (AID 446; active = well fitted curve in either direction with a large enough effect, not every such curve was filed as active;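 note: ME-180 cervical cancer cells given 40 pM IL-6 alongside compound; SIE-controlled beta-lactamase reporter measured as 460/530 nm FRET emission ratio; % is set by controls: 0 for no effect and ±100 for the full control effect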). The conditions noted are these: ME-180 SIE beta-lactamase reporter, IL-6 stimulated, 5 h; at 7.69 µM (top of the series) unless noted. The procedure, abridged:
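Screening format detects activators and inhibitors alike: ME-180 SIE-bla cells stimulated at 40 pM IL-6 for 5 hrs with compound, then dual-emission beta-lactamase read at 405 nm excitation.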

Assay [16] can be described thus: Confirmation and Secondary Assay for Modulators of Hemoglobin Beta Chain Splicing at IVS2 654 locus (AID 910).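 Note: HeLa cells stably carrying EGFP split by mutant beta-globin IVS2-654 intron; per-well total GFP intensity by laser scanning cytometry after 2-day treatment; % of control where 0% means no effect.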 In outline:
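Readout: per-well total peak green fluorescence (488 nm ex, 500–520 nm em) from objects 5–250 µm, reflecting correct splicing of an EGFP-654 reporter. Compounds were applied for 2 days at 37 °C to overnight-plated HeLa EGFP-654 cells; controls were DMSO and 500 nM IVS2-654 PNA.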

Assay [17] in a line: Confirmation and Secondary Assay for Modulators of Hemoglobin Beta Chain Splicing at IVS2 705 locus (AID 930).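 Note: HeLa cells stably expressing the EGFP-705 splicing reporter; GFP fluorescence per well restored by corrected splicing of the IVS2-705 intron in EGFP; % of control where 0% means no effect.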 The procedure, abridged:
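Per-well GFP, captured at 1 x 8 µm resolution with 488 nm excitation, served as the read-out for HeLa EGFP-705 cells incubated 2 days with test compound versus DMSO.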

Assay [18] in a line: Confirmatory qHTS for small molecule stabilizers of the endoplasmic reticulum resident proteome: Secreted ER Calcium Modulated Protein (SERCaMP) assay (AID 1508628). Note: potency is the fitted concentration of half-maximal effect; nearly all actives have a fitted effect of over 40% in size. In outline:
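We seeded SH-SY5Y-GLuc-SERCaMP cells, added compounds (three concentrations in the primary run, eleven up to 76.6 uM in confirmation), incubated 16 h, depleted ER calcium with thapsigargin, and read luciferase 4 h later.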

In assay [19] the target is Cytochrome P450 3A4 (Homo sapiens) (UniProt P08684). Put plainly: qHTS Assay for Inhibitors and Substrates of Cytochrome P450 3A4 (AID 884). Note: potency is the fitted concentration of half-maximal effect; nearly all actives have a fitted effect of over 50% in size. In outline: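 20 nM human CYP3A4 with 25 uM Luciferin-PPXE (at KM) in 200 mM KPO4, preincubated 10 min with compound; NADPH regeneration started a 60 min RT reaction. Luciferin detected by luminescence, normalized to 57 uM ketoconazole as full inhibition.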
Cytochrome P450 3A4 (Homo sapiens), sequence (P08684 whole entry, looked up): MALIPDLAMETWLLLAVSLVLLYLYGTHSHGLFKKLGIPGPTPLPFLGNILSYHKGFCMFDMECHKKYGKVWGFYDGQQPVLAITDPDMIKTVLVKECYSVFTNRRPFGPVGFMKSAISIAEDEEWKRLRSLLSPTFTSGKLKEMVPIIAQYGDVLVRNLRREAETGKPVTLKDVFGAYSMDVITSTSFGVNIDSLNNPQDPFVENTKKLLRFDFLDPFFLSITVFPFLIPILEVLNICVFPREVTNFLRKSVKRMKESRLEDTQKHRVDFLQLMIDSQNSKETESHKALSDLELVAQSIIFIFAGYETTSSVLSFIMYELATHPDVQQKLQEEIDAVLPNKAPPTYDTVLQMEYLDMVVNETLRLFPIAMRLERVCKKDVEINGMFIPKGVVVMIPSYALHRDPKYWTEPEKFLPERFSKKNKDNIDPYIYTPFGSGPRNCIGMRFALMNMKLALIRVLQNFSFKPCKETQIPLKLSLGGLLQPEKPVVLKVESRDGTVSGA

The mark [20] stands for this setting: measured here: cell count channel max response.
Where [21] appears, read: measured here: lipid channel max response.

Lysosomal acid glucosylceramidase (Homo sapiens), sequence (P04062 whole entry, looked up): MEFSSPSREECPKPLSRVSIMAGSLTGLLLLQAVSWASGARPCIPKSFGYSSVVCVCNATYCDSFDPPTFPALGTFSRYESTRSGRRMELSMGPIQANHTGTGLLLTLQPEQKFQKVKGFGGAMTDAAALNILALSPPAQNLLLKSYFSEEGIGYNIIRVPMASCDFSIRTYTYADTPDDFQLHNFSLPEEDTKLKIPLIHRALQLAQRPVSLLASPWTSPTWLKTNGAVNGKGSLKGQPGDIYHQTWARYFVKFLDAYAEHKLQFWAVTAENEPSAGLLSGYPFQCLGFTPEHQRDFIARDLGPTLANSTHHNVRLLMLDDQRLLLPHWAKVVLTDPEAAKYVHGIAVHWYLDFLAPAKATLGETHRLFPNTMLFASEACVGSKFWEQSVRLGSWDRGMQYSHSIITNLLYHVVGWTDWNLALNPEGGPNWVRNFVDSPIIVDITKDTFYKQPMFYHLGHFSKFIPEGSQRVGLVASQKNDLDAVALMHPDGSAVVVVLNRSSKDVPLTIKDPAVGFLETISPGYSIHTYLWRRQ
Ubiquitin carboxyl-terminal hydrolase 1 (Homo sapiens), sequence (O94782 whole entry, looked up): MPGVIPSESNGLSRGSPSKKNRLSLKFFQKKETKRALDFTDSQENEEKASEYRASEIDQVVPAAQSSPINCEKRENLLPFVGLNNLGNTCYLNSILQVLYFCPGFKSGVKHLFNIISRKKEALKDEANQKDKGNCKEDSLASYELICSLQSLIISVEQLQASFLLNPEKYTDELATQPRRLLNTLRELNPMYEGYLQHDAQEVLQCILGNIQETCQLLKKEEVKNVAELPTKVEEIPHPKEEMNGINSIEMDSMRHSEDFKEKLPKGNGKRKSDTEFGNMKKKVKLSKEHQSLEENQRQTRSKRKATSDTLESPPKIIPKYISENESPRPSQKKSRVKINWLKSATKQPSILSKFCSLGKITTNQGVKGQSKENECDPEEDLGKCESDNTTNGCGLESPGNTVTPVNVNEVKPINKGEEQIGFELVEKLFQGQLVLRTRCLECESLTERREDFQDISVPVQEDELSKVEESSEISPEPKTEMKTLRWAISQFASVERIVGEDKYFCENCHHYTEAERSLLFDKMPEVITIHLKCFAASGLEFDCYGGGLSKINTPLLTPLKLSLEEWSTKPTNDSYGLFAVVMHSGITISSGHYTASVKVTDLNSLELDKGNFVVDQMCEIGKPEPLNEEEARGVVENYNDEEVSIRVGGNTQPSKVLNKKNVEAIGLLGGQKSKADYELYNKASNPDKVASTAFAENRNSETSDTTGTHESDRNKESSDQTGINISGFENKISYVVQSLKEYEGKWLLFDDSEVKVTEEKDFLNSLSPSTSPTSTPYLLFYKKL
Dual specificity protein kinase CLK4 (Homo sapiens), sequence (Q9HAZ1 whole entry, looked up): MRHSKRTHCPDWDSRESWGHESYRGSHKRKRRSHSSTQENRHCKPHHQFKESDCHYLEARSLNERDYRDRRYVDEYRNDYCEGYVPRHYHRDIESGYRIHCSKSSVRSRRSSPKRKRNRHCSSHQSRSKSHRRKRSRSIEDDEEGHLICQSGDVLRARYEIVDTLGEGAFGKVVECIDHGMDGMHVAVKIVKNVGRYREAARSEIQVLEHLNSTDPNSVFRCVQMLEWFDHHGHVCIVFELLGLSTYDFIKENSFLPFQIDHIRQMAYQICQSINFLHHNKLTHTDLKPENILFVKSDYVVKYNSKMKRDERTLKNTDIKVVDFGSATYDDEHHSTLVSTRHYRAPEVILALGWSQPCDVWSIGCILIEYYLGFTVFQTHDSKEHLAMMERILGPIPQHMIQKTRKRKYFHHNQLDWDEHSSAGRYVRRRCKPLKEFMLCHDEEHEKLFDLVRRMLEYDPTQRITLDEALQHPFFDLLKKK

On to `CN1CCN(c2ncc3nc(-c4cccs4)c(=O)n(-c4ccccc4)c3n2)CC1`, for which the Potency in assay [1] is > 11.4 µM (inactive); in assay [2], 3.16 µM (active); in assay [3], > 9.22 µM (inactive); in [4], > 46 µM (inactive). For the same compound, the compound was classed as inactive in [5]. Moreover, the Potency entry in assay [6], in assay [7], in [9], in [10], in [11] and in [12] was “inactive” in each case. The activity change, negative = inhibition in [8] is -0.619% (inactive). Moreover, the results for the max response in assay [8] (setting [20]) and in [8] (setting [21]) were 22.3% and 18.9%, respectively.

As to `N#Cc1cccc(-c2nc(N3CCNCC3)c3ccccc3n2)c1`, the Potency is > 11.4 µM (inactive) in [1]; 2.51 µM (active) in assay [2]; > 46 µM (inactive) in assay [3]; > 46 µM (inactive) in [4]; 11.2 µM (active) in assay [18]. Also, the activity change, negative = inhibition in [13] is 5.75% (inactive); in [14], 10.9% (inactive); in assay [8], 6.61% (inactive). For the same compound, in [15], the activity, negative = inhibition was 11.7% (inactive). Besides, the result in [5], in [16] and in [17] was inactive. The Potency entry in assay [6], in [7] and in assay [11] was “inactive” in each case. The max response is 6.46% in assay [8] (setting [20]) and 11.8% in [8] (setting [21]).

Consider `Cc1ccccc1-c1nc(NC2CCNCC2)c2ccccc2n1`, for which the Potency in assay [1] was > 11.4 µM (inactive); in assay [2], 20 µM (active); in assay [3], > 46 µM (inactive); in [4], > 46 µM (inactive); in assay [18] it was 31.6 µM (active). In addition, the activity change, negative = inhibition in assay [13] was 19.1% (inactive); in [14], 0.36% (inactive). The activity, negative = inhibition in [15] was -7.16% (inactive). In addition, the outcome in assay [5], in [16] and in [17] was inactive. Also, the Potency result in assay [6] is “inactive”.

As to `COCCn1c(=O)c(-c2ccc(F)cc2)nc2cnc(OCc3ccccc3)nc21`, the Potency in assay [1] is > 11.4 µM (inactive); in assay [3], > 9.22 µM (inactive); in assay [4], > 46 µM (inactive). Besides, the figures for the activity change, negative = inhibition in assay [13] and in [14] were -23.2% (inactive) and -6.09% (inactive), respectively. For the same compound, the compound was called inactive in assay [5]. For the same compound, the Potency entry in [6], in assay [7] and in assay [12] was “inactive” throughout.

For the compound `COc1ccccc1-c1ccc2ncnc(N3CCN(C)CC3)c2c1`, the Potency was > 11.4 µM (inactive) in assay [1]; 3.16 µM (active) in [2]; > 46 µM (inactive) in assay [3]; > 46 µM (inactive) in [4]; 3.16 µM (active) in [19]; 44.7 µM (active) in assay [12]. For the same compound, the activity change, negative = inhibition in assay [13] is 2.3% (inactive); in [14], 4.65% (inactive). Besides, the result in assay [5], in assay [16] and in assay [17] was inactive. Moreover, the Potency entry in assay [6], in [7] and in [11] was “inactive” each time.
